This is a sample that favours compounds with a hit; in the whole collection about 4.4% have one here.
SKKanGAS inh = blocks kanamycin growth of S. pyogenes SKKanGAS strain. inhibition, % at 7.5 µM. BacTiter-Glo, 6 h. AID 1662. 300,000 tested, 1.3% active;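 active = mean replicate score, as percent of positive control median, at least 50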;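 also: strain carries kanamycin resistance gene driven by streptokinase promoter and grows in 40 µg/ml kanamycin; loss of luminescence reflects streptokinase promoter inhibition or plain growth inhibition; 0% = median of DMSO wells and 100% = positive control at its reference dose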
TIM10 inh = TIM10 yeast growth inhibition; S. cerevisiae TIM10 strain growth, BacTiter-Glo luminescence, 24 h; inhibition, % at 10 µM; 330,000 tested, 1.4% active;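 active = inhibition of 40% or more at the single tested concentration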;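 also: wild-type TIM10 isogenic control strain grown at permissive 25 °C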
PfHsp90 set2 = growth inhibition of yeast expressing Plasmodium Hsp90. S. cerevisiae expressing PfHsp90, BacTiter-Glo ATP, 48 h; yeast lacking PDR1 and PDR3 efflux regulators. inhibition, % at 9.4 µM. 310,000 tested, 0.32% active. AID 504621;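 active = every replicate shows inhibition above about 80%, whatever the replicate mean, limit read from the data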;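 also: 0% = DMSO neutral controls and 100% = 20 µM radicicol positive controls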
tim23-1 inh = tim23-1 yeast growth inhibition; S. cerevisiae tim23-1 growth, BacTiter-Glo luminescence, 24 h; inhibition, % at 20 µM; 330,000 tested, 1.3% active;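 active = growth inhibition of the mutant yeast at or above 50%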;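 also: temperature-sensitive mutant grown at 25 °C; plate controls were DMSO-treated mutant yeast for no effect and medium wells lacking yeast for full effect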
tim10-1 inh = tim10-1 yeast growth inhibition; S. cerevisiae tim10-1 ts strain growth, BacTiter-Glo, 24 h; inhibition, % at 20 µM; 330,000 tested, 2.2% active;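 active = inhibition of at least 40%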;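 also: mutant grown at 25 °C; 0% = DMSO wells with yeast and 100% = wells holding no yeast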
tim10-1 conf = confirmation of tim10-1 mutant yeast growth inhibitors | shares compounds with tim10-1 inh | S. cerevisiae tim10-1 ts strain growth, BacTiter-Glo, 24 h | inhibition, % at 20 µM | 7,400 tested, 56% active | AID 463213;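 active = inhibition of yeast growth at or above a set limit in either of two repeat tests at 20 µM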;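 also: tim10-1 mutant grown at permissive 25 °C to find synthetic lethal compounds; 0% = DMSO yeast wells and 100% = medium wells without yeast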
* marks the source's active call; other numbers are inactive results; ? = inconclusive; / = no result given.

SMILES	SKKanGAS inh	TIM10 inh	PfHsp90 set2	tim23-1 inh	tim10-1 inh	tim10-1 conf
O=C(Nc1ccccc1Cl)C(Cl)C(=O)c1ccccc1 (stereo not drawn)	/	24.6	-0.3	39.5	42.2*	31.3*
COc1ccc(C(=O)CC2(C(=O)O)CCCCC2)cc1	0.7	-0.6	-7.3	9.4	1.7	/
CCCCC(CCC(=O)O)(C(=O)OCC)c1csc(Nc2ccccc2)n1 (stereo not drawn)	2.3	16.2	-18.8	24.1	42.1*	11.4
Clc1ccccc1-c1nn2c(-c3ccncc3)nnc2s1	-9.1	30.6	/	34.8	43.4*	42.9*
COc1ccc(N2C(=O)CC(N3CCN(c4cccc(Cl)c4)CC3)C2=O)cc1 (stereo not drawn)	-3.8	3.8	-1.8	30.7	13.8	/
CCCCc1ccccc1NC(=S)NC1CCCC1	-7.8	32.4	-35.8	39.5	42.7*	12.4
COc1ccc(CC(=O)N/N=C/c2ccc(Cl)s2)cc1OC	-4.3	26.4	3.0	28.6	49.5*	23.8
CN(NS(=O)(=O)c1ccc(Cl)cc1)c1ncc(C(F)(F)F)cc1Cl	-1.5	13.9	-9.4	27.1	42.5*	26.2
Cc1noc(C)c1COc1ccc(C(=O)N2CCN(S(=O)(=O)c3cccc(F)c3)CC2)cc1	/	17.9	/	3.6	4.3	/
COc1ccc(N)c2c1C(=O)c1ccccc1C2=O	39.0	/	-7.3	/	/	/
COc1ccc(/C=C/C(=O)C(C(N)=O)=C2SCCS2)cc1	3.3	0.1	-2.9	7.8	31.3	/
Cn1c2ccccc2c(=O)c2ccc(C#CC3(O)CCCCC3)cc21	62.7*	-4.7	2.3	-4.7	46.8*	33.8*
COC(=O)c1cc(NC(=O)CN(C)C2CCS(=O)(=O)C2)cc(C(=O)OC)c1 (stereo not drawn)	/	-2.5	1.3	6.6	6.7	/
COc1ccc(NC(=O)CSc2nc(C)cc(C)n2)cc1	-3.8	-0.2	12.9	2.8	-2.7	/
CCOC(=O)Nc1nc(-c2ccccc2)c(C(=O)c2ccccc2)s1	18.2	37.7	12.8	40.0	40.2*	29.0
COc1ccc(C)cc1NC(=O)N1CCCc2ccccc21	-11.9	3.7	-5.4	25.9	46.7*	15.3
O=C(Nc1ccc2c(c1)nc1n2CCN(C2CCCCC2)C1)c1ccco1	/	/	-3.6	/	/	/
COc1ccc(NS(=O)(=O)c2ccc(SC)cc2)cc1	-0.4	-6.9	-0.6	19.7	18.5	/
CCCc1nn(C)c(C(=O)Nc2ccc(C)c(C)c2)c1Cl	-1.2	-9.6	-11.6	2.9	0.2	/
O=C1S/C(=C/c2ccc(N3CCOCC3)o2)C(=O)N1Cc1ccc(F)cc1	-1.0	24.2	26.0	24.7	42.3*	50.4*
COc1ccc(C(=O)c2cnc(/N=C/N(C)C)s2)cc1	-1.8	27.7	/	14.6	44.3*	36.5*
CCOC(=O)C1CCCN(C(=O)c2ccccc2NS(=O)(=O)c2ccc(F)cc2)C1 (stereo not drawn)	/	-0.7	-25.0	21.5	6.5	/
O=C(O)c1ccc(Nc2nc(-c3ccccc3)nc3ccccc23)cc1	16.8	4.0	-0.3	15.1	52.6*	15.4
COC(=O)C1=C(C)OC(N)=C(C#N)C1c1c(C)nn(-c2ccccc2)c1Cl (stereo not drawn)	-0.5	35.9	17.3	43.5	40.2*	33.2*
Cc1ccc(C)c(N2CCN(C(=O)c3cc4ccccn4n3)CC2)c1	0.1	20.4	-3.6	46.3	41.3*	34.5*
SMILES	SKKanGAS inh	TIM10 inh	PfHsp90 set2	tim23-1 inh	tim10-1 inh	tim10-1 conf
Cc1nc2c(Cl)c(C)nn2c2c1CCC2	0.1	-3.2	/	18.7	41.1*	21.1
CCCCN(C)S(=O)(=O)c1cc(Br)cc2c1N(C(=O)C1CC1)CC2	-7.9	31.7	-18.7	40.8	41.8*	32.1*
CC(=O)c1cccc(NC(=O)/C=C/c2ccc(S(=O)(=O)N3CCOCC3)cc2)c1	/	2.2	-5.6	12.3	11.3	/
Cc1nc2cc(C(=O)OCC(=O)NC34CC5CC(CC(C5)C3)C4)ccc2n1-c1ccccc1	20.9	27.8	-4.1	34.2	40.2*	31.9*
O=C1C2ON(c3ccc(Cl)cc3)C(c3ccco3)C2C(=O)N1c1ccccc1 (stereo not drawn)	2.4	6.8	-20.4	34.0	43.6*	35.4*
Cc1cccc(NC(=O)CSc2nc3ccccc3c3nc(CCc4c(C)n[nH]c4C)nn23)c1	21.8	9.5	/	10.5	41.4*	13.5
COc1cccc(NC(=S)NC(=O)c2cncc(Br)c2)c1	1.9	36.9	-12.2	44.7	46.7*	6.8
Cc1ccc(S(=O)(=O)N(Cc2cccnc2)Cc2cc3ccccc3[nH]c2=O)cc1	6.8	3.2	-10.3	21.3	27.6	/
CCn1c(CN2CCN(c3ccc(Cl)cc3)CC2)nc2ccccc21	/	35.7	38.5	36.5	52.4*	33.6*
O=c1c2cc(Cl)ccc2nc(-c2ccccc2Cl)n1O	17.0	-9.1	0.5	-7.4	11.7	/
N#Cc1ccc(N=c2ssnc2Cl)cc1	-3.6	14.4	?	36.9	30.8	/
Cc1cccc(NC(=O)Cn2c(=O)n3nc(CCn4nc(C)cc4C)nc3c3ccccc32)c1	-4.1	11.0	-1.5	10.8	11.6	/
O=C(Cn1ccc(NC(=O)OCc2ccccc2)nc1=O)NCCCn1ccnc1	/	-1.2	/	0.7	7.5	/
NC1(C(=O)O)CSSC1	/	/	-9.5	/	/	/
CCOC(=O)c1ccc(S(=O)(=O)N2CCC(C(=O)NCC3CCCCC3)CC2)cc1	/	1.3	0.6	-0.5	8.9	/
CC[n+]1ccccc1/C=C1\Sc2ccc(C)cc2N1C	4.1	5.7	5.7	24.1	41.2*	12.2
CC(=O)c1ccc(OC(C)C(=O)NCC2(N3CCOCC3)CCCCC2)cc1 (stereo not drawn)	/	-3.0	-9.0	-1.8	-3.9	/
O=C(N/N=C/c1ccc(Cl)cc1)c1cc(-c2cccnc2)nc2ccccc12	3.4	9.9	22.7	17.6	32.0	/
O=C(c1cn(-c2ccccc2)nc1-c1cccc(Br)c1)N1CCOCC1	0.6	7.9	47.6	35.7	33.7	/
S=c1[nH]c(-c2ccc(Cl)cc2)cs1	2.4	11.9	-9.6	32.8	47.7*	17.2
CC1CCCCN1C(=O)/C(=C\c1ccccc1)c1ccccc1 (stereo not drawn)	0.4	19.4	34.9	26.8	41.9*	31.2*
O=C(Nc1nnc(C2=COCCO2)o1)c1ccc(Br)cc1	101.1*	29.6	-12.8	33.8	41.7*	38.9*
S=C(Nc1nc2c(s1)CCCC2)NC1CC1	29.3	9.6	-17.4	14.2	41.3*	4.5
O=C(COC(=O)C1CC2C=CC1C2)Nc1cccc(S(=O)(=O)N2CCCCCC2)c1 (stereo not drawn)	-7.6	37.7	1.0	37.2	48.9*	30.4
CC(=O)C[C@@H](O)CC(=O)[C@@H]1OC(=O)[C@H](C)CCCCc2ccccc21	/	3.5	-12.3	14.4	21.2	/

Screens deposited in PubChem by several laboratories.
